Results: ChEMBL document CHEMBL3988442, “University of Dundee, Small-Polar-MMV Screening Library” (2021)
For part of these data: Measured potencies and affinities stand elsewhere.

Key:
Design in all cases: scale not given: direction of the effect not stated beside the values
[1] = molecular target: Protein translocase subunit SecA (Escherichia coli (strain K12)) (UniProt P10408); assay: Assay to Identify E. coli SecA ATPase Inhibitors; format: functional; conditions: 30 µM
[2] = molecular target: T1, Ubiquitin-activating enzyme e1, putative (Leishmania donovani (strain BPK282A1)) (UniProt E9BSI1); assay: Leishmania donovani Ubiquitin Activating Enzyme (LdE1); format: functional; conditions: 30 µM
T1 sequence (whole entry): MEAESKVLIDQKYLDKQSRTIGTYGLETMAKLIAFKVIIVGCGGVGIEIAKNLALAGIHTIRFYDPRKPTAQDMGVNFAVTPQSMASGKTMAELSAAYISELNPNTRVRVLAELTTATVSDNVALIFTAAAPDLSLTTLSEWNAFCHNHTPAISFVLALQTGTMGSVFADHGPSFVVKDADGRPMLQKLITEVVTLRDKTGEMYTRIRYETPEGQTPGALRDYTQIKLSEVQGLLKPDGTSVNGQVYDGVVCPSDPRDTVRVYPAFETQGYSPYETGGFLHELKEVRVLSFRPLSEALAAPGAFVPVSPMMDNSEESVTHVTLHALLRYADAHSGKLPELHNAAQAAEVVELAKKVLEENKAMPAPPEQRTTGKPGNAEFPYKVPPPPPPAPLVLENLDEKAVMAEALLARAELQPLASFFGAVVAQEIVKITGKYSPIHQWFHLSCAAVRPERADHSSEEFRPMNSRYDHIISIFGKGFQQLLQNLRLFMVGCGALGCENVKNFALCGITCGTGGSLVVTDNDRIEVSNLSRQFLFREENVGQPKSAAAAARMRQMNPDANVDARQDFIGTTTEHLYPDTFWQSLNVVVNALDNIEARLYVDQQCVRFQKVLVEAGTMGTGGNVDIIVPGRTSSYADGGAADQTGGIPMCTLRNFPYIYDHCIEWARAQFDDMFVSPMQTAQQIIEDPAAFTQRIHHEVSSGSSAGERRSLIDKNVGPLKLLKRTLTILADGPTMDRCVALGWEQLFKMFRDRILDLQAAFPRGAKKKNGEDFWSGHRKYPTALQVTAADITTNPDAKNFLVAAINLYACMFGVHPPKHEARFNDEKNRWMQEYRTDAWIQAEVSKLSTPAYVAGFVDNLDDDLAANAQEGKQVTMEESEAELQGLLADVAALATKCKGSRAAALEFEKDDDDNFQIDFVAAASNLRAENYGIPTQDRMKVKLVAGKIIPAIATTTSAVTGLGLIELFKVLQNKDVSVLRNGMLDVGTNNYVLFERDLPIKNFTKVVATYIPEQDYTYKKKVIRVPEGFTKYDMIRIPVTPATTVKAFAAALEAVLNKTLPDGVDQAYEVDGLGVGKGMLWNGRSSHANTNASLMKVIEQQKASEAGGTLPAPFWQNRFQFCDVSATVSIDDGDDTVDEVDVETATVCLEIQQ

[3] = molecular target: T2, Aspartate--tRNA(Asp/Asn) ligase (Mycobacterium tuberculosis (strain ATCC 25618 / H37Rv)) (UniProt P9WFW3); assay: Assay for Asp RNA synthetase-1 from Mycobacterium tuberculosis; format: functional; conditions: 30 µM; also: in the data most compounds retested in dose-response had high values
T2 sequence (whole entry): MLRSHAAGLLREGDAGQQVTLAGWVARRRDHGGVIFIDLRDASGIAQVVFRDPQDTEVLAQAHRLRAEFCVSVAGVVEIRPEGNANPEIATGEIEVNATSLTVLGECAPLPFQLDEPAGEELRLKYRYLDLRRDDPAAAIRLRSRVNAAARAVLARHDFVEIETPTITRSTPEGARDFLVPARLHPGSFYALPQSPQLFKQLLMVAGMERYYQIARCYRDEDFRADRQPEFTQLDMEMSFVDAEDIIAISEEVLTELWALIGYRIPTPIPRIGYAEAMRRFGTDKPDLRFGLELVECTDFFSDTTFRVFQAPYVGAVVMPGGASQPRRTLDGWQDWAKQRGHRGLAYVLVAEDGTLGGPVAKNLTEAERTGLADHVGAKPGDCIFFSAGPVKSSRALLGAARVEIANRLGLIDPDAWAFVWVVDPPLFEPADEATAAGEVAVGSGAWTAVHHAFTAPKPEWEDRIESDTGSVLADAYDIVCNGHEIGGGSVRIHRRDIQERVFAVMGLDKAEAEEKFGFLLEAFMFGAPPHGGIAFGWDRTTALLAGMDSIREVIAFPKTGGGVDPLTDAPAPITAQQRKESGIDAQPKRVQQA

[4] = molecular target: AMP-activated protein kinase, AMPK (Homo sapiens) (UniProt P54646+O43741+P54619+Q9UGJ0+Q9Y478+Q13131+Q9UGI9); assay: AMP-dependent Kinase enzyme assay. An in vitro enzyme assay that detects ADP turnover that is directly proportional to AMPK activity. This uses naive AMPK that is activated during the assay with MK-8722; format: functional; conditions: 30 µM
[5] = molecular target: Sialic acid-binding Ig-like lectin 9 (Homo sapiens) (UniProt Q9Y336); assay: Hs-Siglec9 ALPHAscreen SOP 20170721; conditions: 10 µM
[6] = tested on: Trypanosoma cruzi; assay: Trypanosoma cruzi phosphomannomutase and mannose-1-phosphate guanylyltransferase assay; format: functional; conditions: 10 µM
[7] = molecular target: T3, Arginase-2, mitochondrial (Homo sapiens) (UniProt P78540); assay: in vitro enzyme assay to detect the production of urea directly proportional to the activity of Arginase II; format: functional; conditions: 33.3 µM; also: in the data most compounds retested in dose-response had high values
T3 sequence (whole entry): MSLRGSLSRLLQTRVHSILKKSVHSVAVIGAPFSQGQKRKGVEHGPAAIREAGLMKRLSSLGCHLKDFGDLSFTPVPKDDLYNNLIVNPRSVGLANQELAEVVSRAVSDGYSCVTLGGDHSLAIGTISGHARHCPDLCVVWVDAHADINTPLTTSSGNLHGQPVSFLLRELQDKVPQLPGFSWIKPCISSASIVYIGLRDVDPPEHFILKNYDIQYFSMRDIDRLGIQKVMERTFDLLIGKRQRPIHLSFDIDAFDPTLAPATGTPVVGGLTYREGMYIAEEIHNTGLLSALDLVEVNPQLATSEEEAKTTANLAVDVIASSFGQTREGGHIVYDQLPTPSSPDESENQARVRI

[8] = molecular target: T4, Proteasome subunit beta (Trypanosoma cruzi) (UniProt O96673); assay: Trypanosoma cruzi proteasome chymotrypsin-like activity (TcProtChymo) assay.; also: in the data most compounds retested in dose-response had high values; format: functional; conditions: 9.37 µM
T4 sequence (whole entry): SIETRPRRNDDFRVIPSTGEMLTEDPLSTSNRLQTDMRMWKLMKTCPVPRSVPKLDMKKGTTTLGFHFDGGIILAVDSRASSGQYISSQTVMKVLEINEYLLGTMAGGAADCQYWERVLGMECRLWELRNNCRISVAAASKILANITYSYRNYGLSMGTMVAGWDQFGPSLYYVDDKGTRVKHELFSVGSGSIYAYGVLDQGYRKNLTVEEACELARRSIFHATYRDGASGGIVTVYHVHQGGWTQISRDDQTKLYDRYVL

[9] = species on record: Homo sapiens; assay: To identify inhibition of the IFN signalling (Jak-Stat) pathway via expression of an eGFP reporter gene under the control of an IFN-stimulated response element (ISRE) containing MxA promoter.; format: functional; conditions: 30 µM
[10] = molecular target: Shiga toxin 2 (Escherichia coli O157:H7) (UniProt P09385+P09386); assay: E. coli 0.157:H7 Shiga Toxin SOP - stx2 screening assay; format: functional; conditions: 30 µM
[11] = molecular target: T5, Tyrosyl-tRNA synthetase, putative (Trypanosoma cruzi (strain CL Brener)) (UniProt Q4DSP6); assay: Trypanosoma cruzi tyrosyl tRNA synthetase (TcYRS) _High Tyrosine SOP; format: functional; conditions: 30 µM; also: in the data most compounds retested in dose-response had high values
T5 sequence (whole entry): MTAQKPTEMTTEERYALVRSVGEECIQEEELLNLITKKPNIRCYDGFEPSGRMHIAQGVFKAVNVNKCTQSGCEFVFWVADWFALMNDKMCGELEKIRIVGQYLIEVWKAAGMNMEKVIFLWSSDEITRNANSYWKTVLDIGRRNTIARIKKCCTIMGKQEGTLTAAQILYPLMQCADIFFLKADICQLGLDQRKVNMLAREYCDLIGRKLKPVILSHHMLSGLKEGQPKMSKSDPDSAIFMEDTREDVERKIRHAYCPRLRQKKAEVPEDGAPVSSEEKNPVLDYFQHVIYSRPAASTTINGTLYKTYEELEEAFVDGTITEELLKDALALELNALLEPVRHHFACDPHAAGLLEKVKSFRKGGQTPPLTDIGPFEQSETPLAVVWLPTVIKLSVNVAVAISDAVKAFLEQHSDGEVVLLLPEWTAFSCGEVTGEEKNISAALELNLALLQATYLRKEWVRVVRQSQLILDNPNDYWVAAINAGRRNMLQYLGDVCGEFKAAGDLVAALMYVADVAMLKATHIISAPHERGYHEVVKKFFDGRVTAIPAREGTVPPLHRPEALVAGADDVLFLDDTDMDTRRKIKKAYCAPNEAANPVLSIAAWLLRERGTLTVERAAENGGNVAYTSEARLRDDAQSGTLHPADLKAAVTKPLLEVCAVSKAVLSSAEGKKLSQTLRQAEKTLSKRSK

[12] = molecular target: T5, Tyrosyl-tRNA synthetase, putative (Trypanosoma cruzi (strain CL Brener)); assay: Trypanosoma cruzi tyrosyl tRNA synthetase (TcYRS) SOP; format: functional; conditions: 30 µM
[13] = molecular target: Chromo domain-containing protein 1 (Saccharomyces cerevisiae (strain ATCC 204508 / S288c) (Baker's yeast)) (UniProt P32657); assay: ScCHD-1 Enzyme Inhibition Assay; format: functional; conditions: 30 µM; also: in the data most compounds retested in dose-response had high values
Sequence of Chromo domain-containing protein 1 (Saccharomyces cerevisiae (strain ATCC 204508 / S288c) (Baker's yeast)) (P32657 whole entry, the tested form may be a part): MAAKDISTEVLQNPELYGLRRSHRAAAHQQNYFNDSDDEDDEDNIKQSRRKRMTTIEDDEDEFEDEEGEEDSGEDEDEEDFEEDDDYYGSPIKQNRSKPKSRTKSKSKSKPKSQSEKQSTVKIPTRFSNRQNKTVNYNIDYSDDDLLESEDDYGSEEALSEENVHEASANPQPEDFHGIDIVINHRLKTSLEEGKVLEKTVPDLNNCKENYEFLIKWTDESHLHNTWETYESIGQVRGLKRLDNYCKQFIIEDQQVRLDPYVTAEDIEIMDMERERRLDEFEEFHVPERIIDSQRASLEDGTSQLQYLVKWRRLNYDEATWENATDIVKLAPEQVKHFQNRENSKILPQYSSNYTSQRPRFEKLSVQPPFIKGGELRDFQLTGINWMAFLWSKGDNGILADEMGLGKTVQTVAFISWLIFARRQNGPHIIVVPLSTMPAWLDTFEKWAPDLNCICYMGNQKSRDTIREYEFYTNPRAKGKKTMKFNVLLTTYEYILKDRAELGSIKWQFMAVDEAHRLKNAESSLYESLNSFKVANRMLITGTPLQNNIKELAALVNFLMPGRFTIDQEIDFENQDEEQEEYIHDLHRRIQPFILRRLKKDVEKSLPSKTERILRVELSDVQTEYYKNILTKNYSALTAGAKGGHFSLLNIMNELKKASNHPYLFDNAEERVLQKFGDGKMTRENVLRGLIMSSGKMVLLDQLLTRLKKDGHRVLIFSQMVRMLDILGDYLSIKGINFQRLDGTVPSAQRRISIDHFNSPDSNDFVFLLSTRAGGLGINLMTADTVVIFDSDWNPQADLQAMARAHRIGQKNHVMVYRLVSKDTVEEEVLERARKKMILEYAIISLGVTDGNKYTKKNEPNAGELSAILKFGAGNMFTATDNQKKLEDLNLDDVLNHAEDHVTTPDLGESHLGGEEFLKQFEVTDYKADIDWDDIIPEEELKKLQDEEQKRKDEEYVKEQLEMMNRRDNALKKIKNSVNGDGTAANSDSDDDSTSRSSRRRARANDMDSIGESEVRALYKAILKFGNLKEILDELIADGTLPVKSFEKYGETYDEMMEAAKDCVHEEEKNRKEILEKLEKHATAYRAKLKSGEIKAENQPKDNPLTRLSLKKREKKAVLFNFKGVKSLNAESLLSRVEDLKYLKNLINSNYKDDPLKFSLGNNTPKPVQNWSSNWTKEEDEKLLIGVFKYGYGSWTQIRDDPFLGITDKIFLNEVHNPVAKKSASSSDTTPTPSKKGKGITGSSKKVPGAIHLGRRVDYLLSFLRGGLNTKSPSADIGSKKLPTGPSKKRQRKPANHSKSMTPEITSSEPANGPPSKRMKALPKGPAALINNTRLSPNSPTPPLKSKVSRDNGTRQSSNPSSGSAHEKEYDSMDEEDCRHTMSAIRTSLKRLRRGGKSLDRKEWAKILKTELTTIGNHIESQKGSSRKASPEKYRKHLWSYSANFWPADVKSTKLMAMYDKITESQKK

Sequence of Sialic acid-binding Ig-like lectin 9 (Homo sapiens) (Q9Y336 whole entry): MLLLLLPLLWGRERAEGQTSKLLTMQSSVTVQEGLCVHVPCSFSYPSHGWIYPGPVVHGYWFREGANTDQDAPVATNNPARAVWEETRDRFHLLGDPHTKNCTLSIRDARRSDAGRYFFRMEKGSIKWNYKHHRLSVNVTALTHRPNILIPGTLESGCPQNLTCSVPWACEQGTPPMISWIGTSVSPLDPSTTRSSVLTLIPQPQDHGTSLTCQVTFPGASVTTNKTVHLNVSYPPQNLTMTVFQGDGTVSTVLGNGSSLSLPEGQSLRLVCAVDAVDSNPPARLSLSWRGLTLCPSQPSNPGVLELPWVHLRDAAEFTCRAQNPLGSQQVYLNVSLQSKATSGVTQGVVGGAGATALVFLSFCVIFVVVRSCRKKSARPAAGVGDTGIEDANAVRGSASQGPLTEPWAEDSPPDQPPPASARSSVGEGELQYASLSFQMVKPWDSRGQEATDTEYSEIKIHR
Sequence of Protein translocase subunit SecA (Escherichia coli (strain K12)) (P10408 whole entry): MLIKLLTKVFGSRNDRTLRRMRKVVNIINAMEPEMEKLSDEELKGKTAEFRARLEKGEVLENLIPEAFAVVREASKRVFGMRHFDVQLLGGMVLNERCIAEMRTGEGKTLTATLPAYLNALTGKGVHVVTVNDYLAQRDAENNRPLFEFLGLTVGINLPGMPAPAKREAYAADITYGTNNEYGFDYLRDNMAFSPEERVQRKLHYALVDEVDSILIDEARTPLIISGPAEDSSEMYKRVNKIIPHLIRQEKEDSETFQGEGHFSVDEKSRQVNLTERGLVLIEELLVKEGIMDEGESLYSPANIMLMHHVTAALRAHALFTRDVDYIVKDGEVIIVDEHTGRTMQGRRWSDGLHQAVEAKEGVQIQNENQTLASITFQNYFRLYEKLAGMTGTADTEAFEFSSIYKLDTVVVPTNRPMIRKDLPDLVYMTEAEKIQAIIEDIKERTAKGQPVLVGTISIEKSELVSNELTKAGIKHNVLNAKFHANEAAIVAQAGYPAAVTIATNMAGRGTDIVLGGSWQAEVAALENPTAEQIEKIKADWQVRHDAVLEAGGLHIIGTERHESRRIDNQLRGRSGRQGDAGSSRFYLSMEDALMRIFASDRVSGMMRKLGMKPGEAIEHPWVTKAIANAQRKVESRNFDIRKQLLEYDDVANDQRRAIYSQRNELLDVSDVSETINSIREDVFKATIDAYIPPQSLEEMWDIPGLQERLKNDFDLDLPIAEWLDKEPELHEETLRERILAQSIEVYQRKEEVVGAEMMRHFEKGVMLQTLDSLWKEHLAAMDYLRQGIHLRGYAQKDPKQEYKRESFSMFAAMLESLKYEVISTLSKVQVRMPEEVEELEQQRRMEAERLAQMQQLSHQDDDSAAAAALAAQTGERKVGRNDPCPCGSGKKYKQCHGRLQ

| SMILES | Percent Effect [1] [%] | Percent Effect [2] [%] | Percent Effect [3] [%] | Percent Effect [4] [%] | Percent Effect [5] [%] | Percent Effect [6] [%] | Percent Effect [7] [%] | Percent Effect [8] [%] | Percent Effect [9] [%] | Percent Effect [10] [%] | Percent Effect [11] [%] | Percent Effect [12] [%] | Percent Effect [13] [%] |
| --- | --- | --- | --- | --- | --- | --- | --- | --- | --- | --- | --- | --- | --- |
| CC(C)CN1C[C@H]2C[C@H](C(=O)Nc3cccnc3)[C@@H](C1)O2 | -0.904 | 0 | -0.0153 | 7.32 | -2.44 | -7.33 | 2.87 | 15.9 | -8.69 | -15.6 | 1.08 | 15.4 | 2.38 |
| c1ccc(CN2CC[C@H]3CO[C@H](CNc4ncccn4)[C@H]3C2)nc1 | -2.49 | 8 | -3.84 | 2.38 | 4.32 | -0.772 | -54.3 | 9.74 | -5.93 | 3.55 | 2.08 | 12.5 | -8.55 |
| CC(C)NC(=O)[C@H]1C[C@@H]2[C@@H](C1)OCCN2Cc1cccnc1 | 1.37 | -5.33 | 3.61 | 10.3 | 6.39 | -4.25 | -52.9 | 1.54 | 7.17 | -9.38 | 3.12 | 2.5 | -0.286 |
